Laboratory results reported in PMC8222333, “AsCas12a ultra nuclease facilitates the rapid generation of therapeutic cell medicines”.

Columns and labels:
Test in all cases: Spec-seq (native PAGE EMSA with sequencing of bound and unbound); 25 mM Tris-HCl pH 7.4, 150 mM KCl, 5 mM MgCl2, 10% glycerol, 1 mM DTT, 40 ng/uL salmon sperm DNA; 400 nM Cas12a, 480 nM crRNA, 50 nM library, 37 C 1 h; native PAGE at room temperature; high values mean tight binding
Conditions in all cases: protein: recombinant
dAsCas12a S542R = dAsCas12a S542R (Acidaminococcus sp., UniProt U2UMQ6 1-1307, S542R;D908A;E993A;D1235A)
d-enCas12a = d-enCas12a (Acidaminococcus sp., UniProt U2UMQ6 1-1307, E174R;S542R;K548R;D908A;E993A;D1235A)
d-enCas12a-Ultra = d-enCas12a-Ultra (Acidaminococcus sp., UniProt U2UMQ6 1-1307, E174R;S542R;K548R;M537R;F870L;D908A;E993A;D1235A)
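Also: relative affinity from the bound to unbound sequence frequency ratio in Spec-seq.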

Row | Binder | binding signal (dAsCas12a S542R) [lnKA] | binding signal (d-enCas12a) [lnKA] | binding signal (d-enCas12a-Ultra) [lnKA]
1 | AGCC (dsDNA) DNA 1: GCTATCTAGTGCTCAGTACGCACTGAGCCAGGAAACTTCTGGCAGGACCAGGTCATGAGATCGGAAGAGCACACGTCTGAACTCCAGTCA DNA 2: TGACTGGAGTTCAGACGTGTGCTCTTCCGATCTCATGACCTGGTCCTGCCAGAAGTTTCCTGGCTCAGTGCGTACTGAGCACTAGATAGC RNA: AAUUUCUACUCUUGUAGAUAGGAAACUUCUGGCAGGACC | -8.34 | -2.31 | -0.527
2 | CACC (dsDNA) DNA 1: GCTATCTAGTGCTCAGTACGCACTGCACCAGGAAACTTCTGGCAGGACCAGGTCATGAGATCGGAAGAGCACACGTCTGAACTCCAGTCA DNA 2: TGACTGGAGTTCAGACGTGTGCTCTTCCGATCTCATGACCTGGTCCTGCCAGAAGTTTCCTGGTGCAGTGCGTACTGAGCACTAGATAGC RNA: AAUUUCUACUCUUGUAGAUAGGAAACUUCUGGCAGGACC | -8.05 | -1.94 | -0.454
3 | CAGC (dsDNA) DNA 1: GCTATCTAGTGCTCAGTACGCACTGCAGCAGGAAACTTCTGGCAGGACCAGGTCATGAGATCGGAAGAGCACACGTCTGAACTCCAGTCA DNA 2: TGACTGGAGTTCAGACGTGTGCTCTTCCGATCTCATGACCTGGTCCTGCCAGAAGTTTCCTGCTGCAGTGCGTACTGAGCACTAGATAGC RNA: AAUUUCUACUCUUGUAGAUAGGAAACUUCUGGCAGGACC | -8.95 | -5.94 | -3.45
4 | CAGA (dsDNA) DNA 1: GCTATCTAGTGCTCAGTACGCACTGCAGAAGGAAACTTCTGGCAGGACCAGGTCATGAGATCGGAAGAGCACACGTCTGAACTCCAGTCA DNA 2: TGACTGGAGTTCAGACGTGTGCTCTTCCGATCTCATGACCTGGTCCTGCCAGAAGTTTCCTTCTGCAGTGCGTACTGAGCACTAGATAGC RNA: AAUUUCUACUCUUGUAGAUAGGAAACUUCUGGCAGGACC | -8.93 | -5.81 | -3.41
5 | CACA (dsDNA) DNA 1: GCTATCTAGTGCTCAGTACGCACTGCACAAGGAAACTTCTGGCAGGACCAGGTCATGAGATCGGAAGAGCACACGTCTGAACTCCAGTCA DNA 2: TGACTGGAGTTCAGACGTGTGCTCTTCCGATCTCATGACCTGGTCCTGCCAGAAGTTTCCTTGTGCAGTGCGTACTGAGCACTAGATAGC RNA: AAUUUCUACUCUUGUAGAUAGGAAACUUCUGGCAGGACC | -8.06 | -2.71 | -0.596
6 | AGCT (dsDNA) DNA 1: GCTATCTAGTGCTCAGTACGCACTGAGCTAGGAAACTTCTGGCAGGACCAGGTCATGAGATCGGAAGAGCACACGTCTGAACTCCAGTCA DNA 2: TGACTGGAGTTCAGACGTGTGCTCTTCCGATCTCATGACCTGGTCCTGCCAGAAGTTTCCTAGCTCAGTGCGTACTGAGCACTAGATAGC RNA: AAUUUCUACUCUUGUAGAUAGGAAACUUCUGGCAGGACC | -8.99 | -4.97 | -1.83
7 | ATGG (dsDNA) DNA 1: GCTATCTAGTGCTCAGTACGCACTGATGGAGGAAACTTCTGGCAGGACCAGGTCATGAGATCGGAAGAGCACACGTCTGAACTCCAGTCA DNA 2: TGACTGGAGTTCAGACGTGTGCTCTTCCGATCTCATGACCTGGTCCTGCCAGAAGTTTCCTCCATCAGTGCGTACTGAGCACTAGATAGC RNA: AAUUUCUACUCUUGUAGAUAGGAAACUUCUGGCAGGACC | -8.74 | -5.71 | -3.4
8 | CAAG (dsDNA) DNA 1: GCTATCTAGTGCTCAGTACGCACTGCAAGAGGAAACTTCTGGCAGGACCAGGTCATGAGATCGGAAGAGCACACGTCTGAACTCCAGTCA DNA 2: TGACTGGAGTTCAGACGTGTGCTCTTCCGATCTCATGACCTGGTCCTGCCAGAAGTTTCCTCTTGCAGTGCGTACTGAGCACTAGATAGC RNA: AAUUUCUACUCUUGUAGAUAGGAAACUUCUGGCAGGACC | -8.58 | -5.75 | -3.48
9 | CAAC (dsDNA) DNA 1: GCTATCTAGTGCTCAGTACGCACTGCAACAGGAAACTTCTGGCAGGACCAGGTCATGAGATCGGAAGAGCACACGTCTGAACTCCAGTCA DNA 2: TGACTGGAGTTCAGACGTGTGCTCTTCCGATCTCATGACCTGGTCCTGCCAGAAGTTTCCTGTTGCAGTGCGTACTGAGCACTAGATAGC RNA: AAUUUCUACUCUUGUAGAUAGGAAACUUCUGGCAGGACC | -8.83 | -5.54 | -3.19
10 | ATCG (dsDNA) DNA 1: GCTATCTAGTGCTCAGTACGCACTGATCGAGGAAACTTCTGGCAGGACCAGGTCATGAGATCGGAAGAGCACACGTCTGAACTCCAGTCA DNA 2: TGACTGGAGTTCAGACGTGTGCTCTTCCGATCTCATGACCTGGTCCTGCCAGAAGTTTCCTCGATCAGTGCGTACTGAGCACTAGATAGC RNA: AAUUUCUACUCUUGUAGAUAGGAAACUUCUGGCAGGACC | -6.64 | -3.44 | -0.793
11 | AGCG (dsDNA) DNA 1: GCTATCTAGTGCTCAGTACGCACTGAGCGAGGAAACTTCTGGCAGGACCAGGTCATGAGATCGGAAGAGCACACGTCTGAACTCCAGTCA DNA 2: TGACTGGAGTTCAGACGTGTGCTCTTCCGATCTCATGACCTGGTCCTGCCAGAAGTTTCCTCGCTCAGTGCGTACTGAGCACTAGATAGC RNA: AAUUUCUACUCUUGUAGAUAGGAAACUUCUGGCAGGACC | -8.91 | -4.77 | -1.73
12 | ATAC (dsDNA) DNA 1: GCTATCTAGTGCTCAGTACGCACTGATACAGGAAACTTCTGGCAGGACCAGGTCATGAGATCGGAAGAGCACACGTCTGAACTCCAGTCA DNA 2: TGACTGGAGTTCAGACGTGTGCTCTTCCGATCTCATGACCTGGTCCTGCCAGAAGTTTCCTGTATCAGTGCGTACTGAGCACTAGATAGC RNA: AAUUUCUACUCUUGUAGAUAGGAAACUUCUGGCAGGACC | -8.39 | -4.61 | -1.84
13 | ATCC (dsDNA) DNA 1: GCTATCTAGTGCTCAGTACGCACTGATCCAGGAAACTTCTGGCAGGACCAGGTCATGAGATCGGAAGAGCACACGTCTGAACTCCAGTCA DNA 2: TGACTGGAGTTCAGACGTGTGCTCTTCCGATCTCATGACCTGGTCCTGCCAGAAGTTTCCTGGATCAGTGCGTACTGAGCACTAGATAGC RNA: AAUUUCUACUCUUGUAGAUAGGAAACUUCUGGCAGGACC | -4.3 | -0.902 | -0.294
14 | AGGC (dsDNA) DNA 1: GCTATCTAGTGCTCAGTACGCACTGAGGCAGGAAACTTCTGGCAGGACCAGGTCATGAGATCGGAAGAGCACACGTCTGAACTCCAGTCA DNA 2: TGACTGGAGTTCAGACGTGTGCTCTTCCGATCTCATGACCTGGTCCTGCCAGAAGTTTCCTGCCTCAGTGCGTACTGAGCACTAGATAGC RNA: AAUUUCUACUCUUGUAGAUAGGAAACUUCUGGCAGGACC | -8.3 | -5.79 | -3.34
15 | CAAT (dsDNA) DNA 1: GCTATCTAGTGCTCAGTACGCACTGCAATAGGAAACTTCTGGCAGGACCAGGTCATGAGATCGGAAGAGCACACGTCTGAACTCCAGTCA DNA 2: TGACTGGAGTTCAGACGTGTGCTCTTCCGATCTCATGACCTGGTCCTGCCAGAAGTTTCCTATTGCAGTGCGTACTGAGCACTAGATAGC RNA: AAUUUCUACUCUUGUAGAUAGGAAACUUCUGGCAGGACC | -8.59 | -5.72 | -3.43
16 | CAAA (dsDNA) DNA 1: GCTATCTAGTGCTCAGTACGCACTGCAAAAGGAAACTTCTGGCAGGACCAGGTCATGAGATCGGAAGAGCACACGTCTGAACTCCAGTCA DNA 2: TGACTGGAGTTCAGACGTGTGCTCTTCCGATCTCATGACCTGGTCCTGCCAGAAGTTTCCTTTTGCAGTGCGTACTGAGCACTAGATAGC RNA: AAUUUCUACUCUUGUAGAUAGGAAACUUCUGGCAGGACC | -8.57 | -5.66 | -3.35
17 | CACG (dsDNA) DNA 1: GCTATCTAGTGCTCAGTACGCACTGCACGAGGAAACTTCTGGCAGGACCAGGTCATGAGATCGGAAGAGCACACGTCTGAACTCCAGTCA DNA 2: TGACTGGAGTTCAGACGTGTGCTCTTCCGATCTCATGACCTGGTCCTGCCAGAAGTTTCCTCGTGCAGTGCGTACTGAGCACTAGATAGC RNA: AAUUUCUACUCUUGUAGAUAGGAAACUUCUGGCAGGACC | -8.68 | -4.44 | -1.41
